According to PubChem BioAssay (Tox21):
Where “and” joins values, the source holds several entries; their conditions need not be identical. Equal entries are not always repeated. Results filed as inconclusive are left out. The source holds several records for some structures; these can differ, active in one and inactive in another. Calls of active or inactive are those of the source. Unless noted, calls come from the whole dose curve; as a rule, active = well fitted curve in the direction sought with a large enough effect in the repeat runs; inconclusive = weak or mixed curves; inactive = no such curve, though single readings can be large; an effect the other way counts as inactive or inconclusive.

How the values were obtained:
[1] = target: Thyrotropin receptor (Homo sapiens) (UniProt P16473); test: qHTS assay to identify small molecule agonists of the thyroid stimulating hormone receptor (TSHR) signaling pathway (AID 1224843; calls by dose curve; note: nearly all actives have a fitted effect of over 45% in size; note: potency is the fitted concentration of half-maximal effect)
Procedure, shortened: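 Agonist-mode screen: TSHR HEK293 cells received test chemicals for half an hour at room temperature, then HTRF cAMP detection reagents for one hour prior to fluorescence measurement. Each chemical ran as a 15-concentration series, triplicated.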

[2] = qHTS assay to identify small molecule agonists of the hypoxia (HIF-1) signaling pathway - cell viability counter screen (AID 1224844; calls by dose curve; note: nearly all actives have a fitted effect of over 50% in size; note: potency is the fitted concentration of half-maximal effect)
Procedure, shortened: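 In this counter screen, HRE-bla ME-180 cell viability after 17 hrs of compound exposure at 37C was read by CellTiter-Glo luminescence, multiplexed with the beta-lactamase reporter measurement.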

[3] = qHTS assay to identify small molecule agonists of H2AX (AID 1224845; active = well fitted activation curve with a large enough effect in the signal ratio in the repeat runs, not every such curve was filed as active; the % refers to the signal ratio)
Procedure, shortened: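 Wild-type CHO-K1 cells, plated overnight, exposed 3hr at 37C to 15 concentrations (0.76% DMSO final). Lysed, then HTRF anti-pH2AX (S139) cryptate and anti-H2AX-d2 antibodies, 24 hr room temperature; 665/620 nm emission read.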

[4] = qHTS assay to identify small molecule agonists of the hypoxia (HIF-1) signaling pathway (AID 1224846; active = well fitted activation curve with a large enough effect in the signal ratio in the repeat runs, not every such curve was filed as active; the % refers to the signal ratio)
Procedure, shortened: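 ME-180 HRE-bla reporter cells; compounds in DMSO, 17 h at 37C; read-out beta-lactamase via CCF4-AM FRET.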

[5] = qHTS assay to identify small molecule agonists of H2AX - cell viability counter screen (AID 1224847; calls by dose curve; note: nearly all actives have a fitted effect of over 30% in size; note: potency is the fitted concentration of half-maximal effect)
Procedure, shortened: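 Quantitative HTS viability measurement: CHO-K1 wild-type cells in serum (10% FBS) medium, short 3 hr drug exposure at 37C with 0.76% DMSO, CellTiter-Glo luminescent detection.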

[6] = qHTS assay to identify small molecule antagonists of the estrogen related receptor (ERR) signaling pathway from Tox21 library (AID 1224848); note: nearly all actives have a fitted effect of over 50% in size
Procedure, shortened: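 Quantitative high-throughput format: ERR reporter cells (2,000/well) pre-incubated 6 h, treated 18 h at 37 C with compounds in DMSO alongside positive and negative controls, then read by ONE-Glo luminescence.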

[7] = qHTS assay to identify small molecule agonists of the estrogen related receptor (ERR) signaling pathway from Tox21 library (AID 1224849; calls by dose curve; note: nearly all actives have a fitted effect of over 15% in size); conditions: ERR reporter cell line, ONE-Glo luciferase, 18 h
Procedure, shortened: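 Luciferase activity in ERR pathway reporter cells served as the agonist readout; exposure lasted 18 h at 37 C, with ONE-Glo detection after 30 min at room temperature.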

[8] = qHTS RealTime-Glo MT Cell Viability Assay in HepG2 cells - 24 hour (AID 1224867); note: nearly all actives have a fitted effect of over 50% in size; note: potency is the fitted concentration of half-maximal effect
Procedure, shortened: (§1)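 Tox21 10K library screened in qHTS format on HepG2 cells carrying RealTime-Glo reagents. Compounds were added after a 5 h preincubation, and the luminescent signal from continuous culture was measured repeatedly during 40 h treatment.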

[9] = A CellTox Green Cytotoxicity Assay to monitor cytotoxicity in HEK293 cells - 0 hour (AID 1224869); note: nearly all actives have a fitted effect of over 50% in size
Procedure, shortened: (§2)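 Real-time, in one plate: 600 HEK293 cells/well with dead-cell DNA dye, pinned compound after 5 h, 37 C incubation over 40 h; viable cells give no appreciable fluorescence.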

[10] = qHTS RealTime-Glo MT Cell Viability Assay in HepG2 cells - 40 hour (AID 1224870); note: nearly all actives have a fitted effect of over 50% in size; note: potency is the fitted concentration of half-maximal effect
Procedure, shortened: (§3)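 HepG2 cells (600/well) mixed with RealTime-Glo MT reagent, settled 5 h at 37 C/5% CO2 before compound addition. Nonlytic NanoLuc luminescence from viable-cell prosubstrate reduction read repeatedly during 40 h treatment at 37 C.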

[11] = A CellTox Green Cytotoxicity Assay to monitor cytotoxicity in HEK293 cells - 40 hour (AID 1224871); note: nearly all actives have a fitted effect of over 45% in size; note: potency is the fitted concentration of half-maximal effect
Procedure, shortened: as §2

[12] = qHTS RealTime-Glo MT Cell Viability Assay in HepG2 cells - 8 hour (AID 1224873); note: nearly all actives have a fitted effect of over 55% in size; note: potency is the fitted concentration of half-maximal effect
Procedure, shortened: as §3

[13] = A CellTox Green Cytotoxicity Assay to monitor cytotoxicity in HEK293 cells - 24 hour (AID 1224875); note: nearly all actives have a fitted effect of over 45% in size
Procedure, shortened: as §2

[14] = A CellTox Green Cytotoxicity Assay to monitor cytotoxicity in HepG2 cells - 16 hour (AID 1224876); note: nearly all actives have a fitted effect of over 45% in size
Procedure, shortened: (§4)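 Cytotoxicity was tracked as dead-cell DNA fluorescence in HepG2 cells treated with test compounds at 37 C; each time-point value comes from one kinetic series spanning 0, 8, 16, 24, 32 and 40 h.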

[15] = qHTS RealTime-Glo MT Cell Viability Assay in HepG2 cells - 32 hour (AID 1224877); note: nearly all actives have a fitted effect of over 55% in size; note: potency is the fitted concentration of half-maximal effect
Procedure, shortened: as §1

[16] = qHTS RealTime-Glo MT Cell Viability Assay in HEK293 cells - 32 hour (AID 1224868); note: nearly all actives have a fitted effect of over 50% in size; note: potency is the fitted concentration of half-maximal effect
Procedure, shortened: (§5)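 Luminescence generated by NanoLuc from substrate produced by living HEK293 cells served as the viability signal. Each value reflects the reading at its stated time point during continuous 40 h compound exposure at 37 C.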

[17] = qHTS RealTime-Glo MT Cell Viability Assay in HEK293 cells - 40 hour (AID 1224874); conditions: RealTime-Glo luminescence; max response: stronger effect = lower value; note: nearly all actives have a fitted effect of over 50% in size
Procedure, shortened: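 Kinetic, non-lysing viability readout. Seed HEK293 (600/well) with reagent, incubate 5 h at 37 C/5% CO2, pin 23 nL compound in DMSO, incubate at 37 C, read luminescence at 0, 8, 16, 24, 32, 40 h.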

[18] = A CellTox Green Cytotoxicity Assay to monitor cytotoxicity in HepG2 cells - 24 hour (AID 1224878); note: nearly all actives have a fitted effect of over 45% in size; note: potency is the fitted concentration of half-maximal effect
Procedure, shortened: as §4

[19] = A CellTox Green Cytotoxicity Assay to monitor cytotoxicity in HepG2 cells - 40 hour (AID 1224879); note: nearly all actives have a fitted effect of over 40% in size; note: potency is the fitted concentration of half-maximal effect
Procedure, shortened: as §4

[20] = qHTS RealTime-Glo MT Cell Viability Assay in HEK293 cells - 16 hour (AID 1224872); note: nearly all actives have a fitted effect of over 50% in size; note: potency is the fitted concentration of half-maximal effect
Procedure, shortened: as §5
% is set by controls: 0 for no effect and ±100 for the full control effect.

Thyrotropin receptor (Homo sapiens), sequence (P16473 whole entry, looked up): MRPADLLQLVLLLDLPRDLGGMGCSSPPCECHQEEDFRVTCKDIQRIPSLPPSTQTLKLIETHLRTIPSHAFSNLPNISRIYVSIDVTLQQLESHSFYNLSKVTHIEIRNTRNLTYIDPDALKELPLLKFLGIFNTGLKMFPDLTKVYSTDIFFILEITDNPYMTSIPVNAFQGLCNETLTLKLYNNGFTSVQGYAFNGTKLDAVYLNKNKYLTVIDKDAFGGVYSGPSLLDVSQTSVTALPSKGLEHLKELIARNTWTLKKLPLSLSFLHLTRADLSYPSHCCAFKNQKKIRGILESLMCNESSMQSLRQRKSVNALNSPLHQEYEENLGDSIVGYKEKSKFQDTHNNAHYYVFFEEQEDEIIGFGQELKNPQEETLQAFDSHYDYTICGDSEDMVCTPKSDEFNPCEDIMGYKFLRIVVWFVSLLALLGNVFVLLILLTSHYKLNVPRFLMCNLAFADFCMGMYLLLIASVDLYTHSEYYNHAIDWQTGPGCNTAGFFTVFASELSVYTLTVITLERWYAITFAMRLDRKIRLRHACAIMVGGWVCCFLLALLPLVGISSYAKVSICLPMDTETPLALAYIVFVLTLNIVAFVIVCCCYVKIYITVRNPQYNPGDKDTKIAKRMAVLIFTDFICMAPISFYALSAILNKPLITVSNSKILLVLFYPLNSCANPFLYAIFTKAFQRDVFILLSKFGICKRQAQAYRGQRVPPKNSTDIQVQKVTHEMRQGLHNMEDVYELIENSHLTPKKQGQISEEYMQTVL

CCC(C)OC(=O)c1ccc(O)cc1 (stereo not given)
inactive: Potency [1] | Potency [2] | outcome [3] | Potency [4] | Potency [5] | Potency [6] | Potency [8] | Potency [9] | Potency [10] | Potency [11] | Potency [12] | Potency [13] | Potency [14] | Potency [15]
active: activity change, positive = activation ([7]; at 92.4 µM (top of the series)) 6.7%

Cc1ccc2c(n1)Oc1ccc(C(C)C(=O)OCC(=O)N(C)C)cc1C2 (stereo not given)
inactive: Potency [1] | Potency [2] | outcome [3] | Potency [4] | Potency [5] | Potency [6] | Potency [8] | Potency [16] | Potency [9] | Potency [10] | Potency [11] | max response [17] -20.9% and -25.9% | Potency [13] | Potency [14] | Potency [15] | Potency [18] | Potency [19]
24.3% (active) and 6.58% (inactive): activity change, positive = activation ([7]; at 42.5 µM (top of the series))

O=[N+]([O-])c1ccc2c(c1)Cc1ccccc1-2
inactive: Potency [1] | Potency [2] | Potency [4] | Potency [5] | Potency [6] | activity change, positive = activation ([7]; at 92.4 µM (top of the series)) 1.03% and -0.93% | Potency [8] | Potency [16] | Potency [9] | Potency [10] | Potency [11] | Potency [20] | Potency [12] | max response [17] 0.388% and -3.63% | Potency [13] | Potency [14] | Potency [15] | Potency [18] | Potency [19]

Nc1ccc(S(=O)(=O)Nc2cnc3ccccc3n2)cc1
inactive: Potency [1] | Potency [2] | outcome [3] | Potency [5] | Potency [8] | Potency [16] | Potency [9] | Potency [10] | Potency [11] | Potency [20] | Potency [12] | Potency [13] | Potency [14] | Potency [18] | Potency [19]

CCC(C)c1ccccc1O (stereo not given)
inactive: Potency [1] | Potency [2] | outcome [3] | Potency [4] | Potency [5] | Potency [6] | activity change, positive = activation ([7]; at 92.4 µM (top of the series)) -6.99% and 2.48% | Potency [8] | Potency [16] | Potency [9] | Potency [10] | Potency [20] | Potency [12] | max response [17] -13% and 2.84% | Potency [14] | Potency [15] | Potency [18]
active: Potency [11] 34.4 µM | Potency [19] 48.6 µM

COC(=O)CCC(=O)OC
inactive: Potency [1] | Potency [2] | Potency [4] | Potency [5] | Potency [6] | activity change, positive = activation ([7]; at 92.4 µM (top of the series)) 8.82% and 7.51% | Potency [8] | Potency [16] | Potency [9] | Potency [10] | Potency [11] | Potency [12] | max response [17] -3.79% and 17.6% | Potency [13] | Potency [14] | Potency [18] | Potency [19]

CCCCC(CC)COCC1CO1 (stereo not given)
inactive: Potency [1] | Potency [2] | Potency [4] | Potency [5] | Potency [6] | activity change, positive = activation ([7]; at 92.4 µM (top of the series)) 1.35% and -0.071% | Potency [8] | Potency [16] | Potency [9] | Potency [10] | Potency [11] | Potency [20] | Potency [12] | max response [17] 1.02% and 0.683% | Potency [13] | Potency [14] | Potency [15] | Potency [18] | Potency [19]

NNc1ccc(C(=O)O)cc1
inactive: Potency [1] | Potency [2] | outcome [3] | Potency [4] | Potency [5] | Potency [8] | Potency [16] | Potency [9] | Potency [10] | Potency [11] | Potency [20] | Potency [12] | max response [17] 12.1% | Potency [13] | Potency [14] | Potency [15] | Potency [18] | Potency [19]

Cc1c(C(N)=O)cc([N+](=O)[O-])cc1[N+](=O)[O-]
inactive: Potency [1] | Potency [2] | outcome [3] | Potency [4] | Potency [5] | Potency [8] | Potency [16] | Potency [9] | Potency [10] | Potency [11] | Potency [12] | max response [17] 1.58% and 7.25% | Potency [13] | Potency [14] | Potency [15] | Potency [18] | Potency [19]

COC(=O)C1=C(C)NC(C)=C(C(=O)OCCN(C)Cc2ccccc2)C1c1cccc([N+](=O)[O-])c1 (stereo not given)
inactive: Potency [2] | outcome [3] | Potency [9] | Potency [11] | Potency [13] | Potency [14]
active: Potency [1] 30.5 µM | Potency [5] 44.7 µM and 49.2 µM | Potency [8] 24.4 µM and 10.7 µM | Potency [16] 21.7 µM and 16.9 µM | Potency [10] 43.4 µM | Potency [20] 21.7 µM and 16.9 µM | Potency [12] 24.4 µM and 19 µM | Potency [15] 43.4 µM
48.7 µM (active) and inactive: Potency [18] | Potency [19]

CC(C)OC=O
58.4 µM (active) and inactive: Potency [2]
inactive: Potency [1] | Potency [4] | Potency [5] | Potency [6] | activity change, positive = activation ([7]; at 92.4 µM (top of the series)) -9.53% and -2.76% | Potency [8] | Potency [16] | Potency [9] | Potency [10] | Potency [11] | Potency [12] | max response [17] 5.62% and -7.32% | Potency [13] | Potency [14] | Potency [18] | Potency [19]

CCCCOCCOCCOCCO
inactive: Potency [1] | Potency [2] | Potency [4] | Potency [5] | Potency [6] | activity change, positive = activation ([7]; at 42.5 µM (top of the series)) 2.27% | activity change, positive = activation ([7]; at 92.4 µM (top of the series)) -1.73% | Potency [8] | Potency [16] | Potency [9] | Potency [10] | Potency [11] | Potency [12] | max response [17] 3.72% and 4.47% | Potency [13] | Potency [14] | Potency [18] | Potency [19]

Cc1ccc(C)c(O)c1C
inactive: Potency [1] | Potency [2] | outcome [3] | Potency [4] | Potency [5] | Potency [8] | Potency [16] | Potency [9] | Potency [10] | Potency [11] | Potency [20] | Potency [12] | max response [17] 1.3% and 2.18% | Potency [13] | Potency [14] | Potency [18] | Potency [19]
